Results on three molecules are retold here after PubChem BioAssay (NCATS).

Activity calls are given as the source filed them. How the calls were made is not given here.
Potency means the concentration at half of the fitted maximal effect.

The test can be described thus: Immunotoxin (HA22) sensitization/mitigation study. Vehicle arm (PBS) (AID 1159510). The settings on record: cancer cells viability with PBS vehicle (HA22 study); series mostly up to 46.1 µM.
On to `CC(=O)c1c(C)c2cnc(Nc3ccc(N4CCNCC4)cn3)nc2n(C2CCCC2)c1=O`, for which the Potency is 16.6 µM (active).

For `CCCS(=O)(=O)Nc1ccc(F)c(C(=O)c2c[nH]c3ncc(-c4ccc(Cl)cc4)cc23)c1F`, the Potency is 23.5 µM (active).

With `NC(=O)c1c(OCc2c(F)cc(Br)cc2F)nsc1NC(=O)NCCCCN1CCCC1`, the Potency is 23.5 µM (active).
